Experimental data published in PubChem BioAssay (NCI).
Compounds without any hit were thinned out: in the full panel of roughly 79,000, 15% have a hit. Values without a mark were called inactive. The source made the active and inactive calls. Cut-off read from the data, not from the text of the source: active = growth inhibition above about 70%; inactive = the rest.

Columns and labels:
[1] = NCI Yeast Anticancer Drug Screen. Data for the rad50 strain (AID 155);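 note: 0% = growth of vehicle-only cultures of the same strain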; settings: S. cerevisiae rad50 strain growth inhibition, hits give high values
How it was run: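 Relative growth inhibition (compound vs vehicle) was measured in yeast with a defined repair-gene alteration.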

[2] = NCI Yeast Anticancer Drug Screen. Data for the mec2-1 strain (AID 157); settings: S. cerevisiae mec2-1 strain, hits give high values
How it was run: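 Test agents were screened against the mec2-1 yeast strain, with defined DNA repair or cell cycle alteration. Growth was scored as inhibition against vehicle-only controls.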

[3] = NCI Yeast Anticancer Drug Screen. Data for the sgs1 mgt1 strain (AID 161);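 note: 0% = growth of cultures given vehicle only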; settings: S. cerevisiae sgs1 mgt1 strain, hits give high values
How it was run: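 Inhibition of yeast growth, normalised to vehicle-treated controls, is reported for a strain bearing genetic alterations in DNA damage repair.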

[4] = NCI Yeast Anticancer Drug Screen. Data for the cln2 rad14 strain (AID 165);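 note: 0% = growth equal to vehicle treated cultures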; settings: S. cerevisiae cln2 rad14 strain, hits give high values
How it was run: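 Growth of compound-exposed yeast (cln2 rad14 genotype) measured and expressed as inhibition relative to vehicle.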

[5] = NCI Yeast Anticancer Drug Screen. Data for the bub3 strain (AID 167); settings: S. cerevisiae bub3 mutant strain, hits give high values
How it was run: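 Screening used yeast with an engineered genetic alteration affecting cell cycle control. Compound-exposed cultures were compared with vehicle cultures, and reduced growth was taken as inhibition.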

[6] = NCI Yeast Anticancer Drug Screen. Data for the mlh1 rad18 strain (AID 175); settings: S. cerevisiae mlh1 rad18 strain growth inhibition, hits give high values
How it was run: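 In this whole-cell yeast screen, a strain with altered DNA damage repair is challenged with compound, and its growth is measured against matched vehicle-treated controls.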

[7] = at 5.0 µM (retest, dose inferred, filed as 0.5)
[8] = at 50.0 µM (retest, dose inferred, filed as 5.0)

| Structure (SMILES) | growth inhibition [1, 7] | growth inhibition [1, 8] | growth inhibition ([1]; at 50.0 µM) | growth inhibition [2, 7] | growth inhibition [2, 8] | growth inhibition ([2]; at 50.0 µM) | growth inhibition [3, 7] | growth inhibition [3, 8] | growth inhibition ([3]; at 50.0 µM) | growth inhibition [4, 7] | growth inhibition [4, 8] | growth inhibition ([4]; at 50.0 µM) | growth inhibition [5, 7] | growth inhibition [5, 8] | growth inhibition ([5]; at 50.0 µM) | growth inhibition [6, 7] | growth inhibition [6, 8] | growth inhibition ([6]; at 50.0 µM) |
| --- | --- | --- | --- | --- | --- | --- | --- | --- | --- | --- | --- | --- | --- | --- | --- | --- | --- | --- |
| C=C1CC(Cn2ccc(=O)[nH]c2=O)(c2ccc(Cl)cc2)OC1=O (stereo not given) | 11% | 64% | 47.9% | -4% | 85% (active) | 49.8% | -22% | 80% (active) | 70% (active) | 27% | 35% | 39.5% | 6% | 87% (active) | 65.8% | 19% | 81% (active) | 74.1% (active) |
| COC(=O)c1[nH]cnc1/N=N/N(C)C | 98% (active) | 98% (active) | 98.8% (active) | 99% (active) | 99% (active) | 98.9% (active) | 99% (active) | 99% (active) | 99.5% (active) | 99% (active) | 98% (active) | 99% (active) | 49% | 49% | 98.8% (active) | 98% (active) | 99% (active) | 99.3% (active) |
| CN(C)CCCNc1ccc2c(=O)n(CCN(C)C)c(=O)n3c4ccccc4c(=O)c1c23 | 42% | 69% | 71.7% (active) | 29% | 33% | 55% | 28% | 18% | 26.2% | 40% | 24% | 58.6% | 61% | 37% | 40.9% | 55% | 61% | 25.4% |
| COC1/C=C/OC2(C)Oc3c(C)c(OC(C)=O)c4c(c3C2=O)C(=O)C=C(NC(=O)/C(C)=C\C=C\C(C)C(O)C(C)C(O)C(C)C(OC(C)=O)C1C)C4=O (stereo not given) | 6% | 70% (active) | 53.4% | -44% | 87% (active) | 50% | 1% | 52% | 6% | 3% | 96% (active) | 69.8% | 0% | 85% (active) | 42.6% | 5% | 90% (active) | 46.5% |
| O=C1c2ccccc2C(=O)c2sc(Nc3cccc(Cl)c3)nc21 | 93% (active) | 98% (active) | 89.6% (active) | 93% (active) | 99% (active) | 92.2% (active) | 92% (active) | 99% (active) | 93% (active) | 54% | 98% (active) | 89.9% (active) | 98% (active) | 97% (active) | 90.6% (active) | 92% (active) | 98% (active) | 90.5% (active) |
| COc1ccc(OC)c(N=Nc2c(C)[nH]n(C(N)=S)c2=O)c1 | -6% | 47% | 79.3% (active) | -3% | 34% | 19% | 7% | 34% | 80.7% (active) | -2% | 27% | 10.6% | -14% | 26% | 42.1% | 11% | 25% | 66.7% |
| COc1nc(Nc2ccc(/C=C/c3ccc(Nc4nc(OC)nc(N(CCO)CCO)n4)cc3S(=O)(=O)O)c(S(=O)(=O)O)c2)nc(N(CCO)CCO)n1 | -4% | 53% | 14.2% | -4% | 37% | 58.9% | -3% | 51% | 45.8% | -1% | 17% | 5.8% | -4% | 28% | 3.2% | 0% | 49% | 80.4% (active) |
| C[C@]12CCC(=O)C=C1CC[C@@H]1[C@@H]2[C@@H](O)C[C@@]2(C)[C@H]1CC[C@]2(O)C(=O)COC(=O)C1CCCC1 | -7% | -10% | 76.8% (active) | 1% | -1% | 19.8% | -2% | -9% | 87.7% (active) | -18% | -93% | 35.9% | 8% | 11% | 82.8% (active) | -7% | -16% | 72.2% (active) |
| Cc1ccc2c(c1)C1(C)C=C(CN3CCN(C)CC3)C(=O)CC1O2 (stereo not given) | 16% | 97% (active) | 99.6% (active) | 20% | 99% (active) | 99.7% (active) | 22% | 99% (active) | 99.8% (active) | -4% | 99% (active) | 99.6% (active) | -3% | 99% (active) | 99.7% (active) | 11% | 99% (active) | 99.5% (active) |
| Clc1ccc(N=Cc2c3ccccc3cc3ccccc23)c(Cl)c1 | 0% | -3% | 79.7% (active) | 3% | 2% | 85.4% (active) | -5% | 5% | 87.4% (active) | 15% | 22% | 31% | 2% | 29% | 79.5% (active) | -7% | 44% | 77.5% (active) |
